Source: PubChem BioAssay AID1159580 (chemical genetic matrix, 2015)
“And” between values parts separate entries of the source, which are not always exact repeats. Equal entries are not always repeated. Out of some 5,500 compounds screened, about 2,000 (36%) were called active. Not shown: some 18% with an inconclusive outcome. Rule as the data show it: active = normalized growth mostly below about 0.91 (no sharp cut-off); inconclusive = no clear call, values can overlap the other calls; inactive = mostly above about 0.92. The list shows a part of the results.

Test: chemical genetic growth profiling, strain panel (AID 1159580);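 also: tested at 20 µM; growth read once vehicle control cultures reached saturation at 30 °C; 1 = growth at the plate median or of vehicle wells; lower values mean less growth of the strain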
Conditions: growth OD

Measured: normalized growth

CCN(CC)CCNC(=O)c1cc(Cl)c(N)cc1OC
inactive: S. cerevisiae deletion strains, locus YJR075W, strain HOC1, active compounds read low 0.998 | S. cerevisiae deletion strains, locus YKL009W, strain mrt4, active compounds read low 1.01 | S. cerevisiae deletion strains, locus YKL068W, active compounds read low 1.01 | S. cerevisiae deletion strains, locus YKL085W, strain MDH1 (second series), active compounds read low 1 | S. cerevisiae deletion strains, locus YKL085W, strain MDH1, active compounds read low 1 | S. cerevisiae deletion strains, locus YKL160W, strain elf1, active compounds read low 0.97 | S. cerevisiae deletion strains, locus YKL190W, strain CNB1, active compounds read low 1.02 | S. cerevisiae deletion strains, locus YKR001C, strain vps1, active compounds read low 1 | S. cerevisiae deletion strains, locus YKR026C, strain gcn3, active compounds read low 0.996 | S. cerevisiae deletion strains, locus YKR091W, strain srl3, active compounds read low 0.972 | S. cerevisiae deletion strains, locus YLL001W, strain dnm1, active compounds read low 0.921 | S. cerevisiae deletion strains, locus YLL026W, active compounds read low 0.977 | S. cerevisiae deletion strains, locus YLL041C, strain sdh2, active compounds read low 0.991 | S. cerevisiae deletion strains, locus YLR027C, strain aat2, active compounds read low 0.983 | S. cerevisiae deletion strains, locus YLR039C, strain RIC1, active compounds read low 0.996 | S. cerevisiae deletion strains, locus YLR058C, strain SHM2, active compounds read low 1.01 | S. cerevisiae deletion strains, locus YLR102C, strain apc9, active compounds read low 0.992 | S. cerevisiae deletion strains, locus YLR113W, strain HOG1, active compounds read low 1.06 | S. cerevisiae deletion strains, locus YLR221C, strain rsa3, active compounds read low 0.961 | S. cerevisiae deletion strains, locus YLR258W, strain gsy2, active compounds read low 0.997 | S. cerevisiae deletion strains, locus YLR262C, strain YPT6 (second series), active compounds read low 0.977 | S. cerevisiae deletion strains, locus YLR262C, strain YPT6, active compounds read low 1.05 | S. cerevisiae deletion strains, locus YLR268W, strain sec22, active compounds read low 0.963 | S. cerevisiae deletion strains, locus YLR320W, strain mms22, active compounds read low 0.962 | S. cerevisiae deletion strains, locus YLR330W, strain CHS5, active compounds read low 1 | S. cerevisiae deletion strains, locus YLR342W, strain FKS1 (second series), active compounds read low 0.995 | S. cerevisiae deletion strains, locus YLR342W, strain FKS1, active compounds read low 0.983 | S. cerevisiae deletion strains, locus YLR357W, strain rsc2, active compounds read low 0.965 | S. cerevisiae deletion strains, locus YLR370C, strain arc18, active compounds read low 0.973 | S. cerevisiae deletion strains, locus YLR371W, strain rom2, active compounds read low 0.995 | S. cerevisiae deletion strains, locus YLR384C, strain iki3, active compounds read low 0.976 | S. cerevisiae deletion strains, locus YLR418C, strain cdc73, active compounds read low 0.976 | S. cerevisiae deletion strains, locus YML016C, strain PPZ1, active compounds read low 1.01 | S. cerevisiae deletion strains, locus YML032C, strain rad52, active compounds read low 0.987 | S. cerevisiae deletion strains, locus YML120C, strain ndi1, active compounds read low 0.945 | S. cerevisiae deletion strains, locus YML124C, strain tub3, active compounds read low 1 | S. cerevisiae deletion strains, locus YMR058W, strain fet3, active compounds read low 0.983 | S. cerevisiae deletion strains, locus YMR078C, strain ctf18, active compounds read low 0.994 | S. cerevisiae deletion strains, locus YMR125W, strain sto1, active compounds read low 0.951 | S. cerevisiae deletion strains, locus YMR129W, active compounds read low 0.995 | S. cerevisiae deletion strains, locus YMR205C, strain PFK2, active compounds read low 0.954 | S. cerevisiae deletion strains, locus YMR223W, strain ubp8, active compounds read low 0.997 | S. cerevisiae deletion strains, locus YMR231W, strain pep5, active compounds read low 0.992 | S. cerevisiae deletion strains, locus YMR263W, strain SAP30, active compounds read low 1.01 and 1 | S. cerevisiae deletion strains, locus YMR307W, strain GAS1, active compounds read low 1.01 | S. cerevisiae deletion strains, locus YNL067W, strain RPL9B, active compounds read low 1 | S. cerevisiae deletion strains, locus YNL071W, strain lat1, active compounds read low 0.984 | S. cerevisiae deletion strains, locus YNL128W, strain TEP1, active compounds read low 1.03 | S. cerevisiae deletion strains, locus YNL153C, strain GIM3, active compounds read low 0.996 and 0.998 | S. cerevisiae deletion strains, locus YNL175C, strain NOP13, active compounds read low 1 | S. cerevisiae deletion strains, locus YNL183C, strain NPR1, active compounds read low 0.991 | S. cerevisiae deletion strains, locus YNL197C, strain WHI3, active compounds read low 1.02 | S. cerevisiae deletion strains, locus YNL209W, strain ssb2, active compounds read low 0.974 | S. cerevisiae deletion strains, locus YNL224C, strain SQS1, active compounds read low 1.01 | S. cerevisiae deletion strains, locus YNL233W, strain BNI4, active compounds read low 1 | S. cerevisiae deletion strains, locus YNL248C, strain rpa49, active compounds read low 0.983 | S. cerevisiae deletion strains, locus YNL250W, strain rad50, active compounds read low 0.992 | S. cerevisiae deletion strains, locus YNL271C, strain bni1, active compounds read low 1 | S. cerevisiae deletion strains, locus YNL298W, strain CLA4, active compounds read low 1 | S. cerevisiae deletion strains, locus YNL307C, strain MCK1, active compounds read low 0.992 | S. cerevisiae deletion strains, locus YNL322C, strain KRE1 (second series), active compounds read low 0.973 | S. cerevisiae deletion strains, locus YNL322C, strain KRE1, active compounds read low 1.01 | S. cerevisiae deletion strains, locus YNR049C, strain mso1, active compounds read low 0.962 | S. cerevisiae deletion strains, locus YNR052C, strain pop2, active compounds read low 1.01 | S. cerevisiae deletion strains, locus YOL006C, strain TOP1, active compounds read low 1.03 | S. cerevisiae deletion strains, locus YOL012C, strain htz1 1.1 | S. cerevisiae deletion strains, locus YOL147C, strain pex11, active compounds read low 0.995 | S. cerevisiae deletion strains, locus YOR001W, strain rrp6, active compounds read low 1 | S. cerevisiae deletion strains, locus YOR061W, strain CKA2, active compounds read low 1 | S. cerevisiae deletion strains, locus YOR069W, strain VPS5, active compounds read low 1.01 | S. cerevisiae deletion strains, locus YOR070C, strain gyp1, active compounds read low 0.992 | S. cerevisiae deletion strains, locus YOR080W, strain dia2, active compounds read low 0.987 | S. cerevisiae deletion strains, locus YOR083W, strain WHI5 (second series), active compounds read low 0.999 | S. cerevisiae deletion strains, locus YOR083W, strain WHI5, active compounds read low 0.964 | S. cerevisiae deletion strains, locus YOR106W, strain vam3, active compounds read low 0.932 | S. cerevisiae deletion strains, locus YOR136W, strain idh2, active compounds read low 0.994 | S. cerevisiae deletion strains, locus YOR144C, strain elg1, active compounds read low 1 | S. cerevisiae deletion strains, locus YOR184W, strain ser1, active compounds read low 0.986 | S. cerevisiae deletion strains, locus YOR231W, strain MKK1, active compounds read low 1.05 | S. cerevisiae deletion strains, locus YOR265W, strain rbl2, active compounds read low 0.993 | S. cerevisiae deletion strains, locus YOR270C, strain vph1, active compounds read low 0.947 | S. cerevisiae deletion strains, locus YOR290C, strain snf2, active compounds read low 0.909 | S. cerevisiae deletion strains, locus YOR316C, strain cot1, active compounds read low 0.991 | S. cerevisiae deletion strains, locus YPL051W, strain arl3, active compounds read low 0.998 | S. cerevisiae deletion strains, locus YPL055C, strain LGE1, active compounds read low 1.02 and 1 | S. cerevisiae deletion strains, locus YPL078C, strain atp4, active compounds read low 0.975 | S. cerevisiae deletion strains, locus YPL106C, strain sse1, active compounds read low 0.971 | S. cerevisiae deletion strains, locus YPL240C, strain hsp82, active compounds read low 0.98 | S. cerevisiae deletion strains, locus YPL241C, strain CIN2, active compounds read low 1.01 | S. cerevisiae deletion strains, locus YPL256C, strain CLN2, active compounds read low 1.13 | S. cerevisiae deletion strains, locus YPR119W, strain clb2, active compounds read low 0.987 | S. cerevisiae deletion strains, locus YPR141C, strain kar3, active compounds read low 0.993 | S. cerevisiae deletion strains, locus YPR163C, strain tif3, active compounds read low 0.99 | S. cerevisiae deletion strains, locus YPR167C, strain met16, active compounds read low 0.992 | S. cerevisiae deletion strains, strain wtn01, active compounds read low 0.982 | S. cerevisiae strains, strain wild type, active compounds read low 1.01
